PubChem BioAssay (NCATS)
Where “and” joins values, the source holds several entries; their conditions need not be identical. Identical values can stand only once. Results filed as inconclusive are left out. The source holds several records for some structures; these can differ, active in one and inactive in another. A number with no mark means an inactive call. Calls of active or inactive are those of the source. Calls come from the whole dose curve; as a rule, active = well fitted activation curve with a large enough effect; inconclusive = small, poorly fitted or top-dose-only effect; inactive = no such curve, though single readings can be large or run the other way.

These molecules were tested against Cellular tumor antigen p53 (Homo sapiens) (UniProt P04637) (assay: Primary qHTS for small molecule compounds that upregulate eGFP-tagged delta133p53alpha (in N-terminal) cells. (AID 2060322; note: nearly all actives have a fitted effect of over 75% in size;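 for activation: cells pre-induced with doxycycline then dosed without doxycycline; series mostly up to about 56 µM; 0% = DMSO vehicle and 100% = reference activator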)). Settings: NCI-H358 eGFP-delta133p53alpha fluorescence, 24 h; activation: hits give high values.
Sequence of Cellular tumor antigen p53 (Homo sapiens) (P04637 whole entry, looked up): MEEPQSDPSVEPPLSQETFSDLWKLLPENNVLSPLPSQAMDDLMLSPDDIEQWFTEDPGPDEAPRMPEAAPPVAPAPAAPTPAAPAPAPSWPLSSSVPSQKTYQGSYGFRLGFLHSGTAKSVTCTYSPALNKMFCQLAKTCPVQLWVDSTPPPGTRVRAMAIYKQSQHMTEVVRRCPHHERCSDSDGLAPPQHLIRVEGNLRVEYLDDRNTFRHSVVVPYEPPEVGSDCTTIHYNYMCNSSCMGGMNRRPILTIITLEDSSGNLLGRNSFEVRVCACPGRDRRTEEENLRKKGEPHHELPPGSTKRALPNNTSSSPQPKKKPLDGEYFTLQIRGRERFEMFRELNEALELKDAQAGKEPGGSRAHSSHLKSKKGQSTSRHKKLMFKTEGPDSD
Description: Assay Development and Screening Technology
National Center for Advancing Translational Sciences (NCATS),
National Institute of Health (NIH), Rockville, Maryland
Cellular senescence (CS) is one of the hallmarks of aging and age-related diseases. Senescent cells are characterized by an irreversible growth arrest, an increase in senescence-associated beta-galactosidase (SA-beta-gal) activity and p16INK4a expression, an activation of the DNA damage response pathways, and the emergence of a senescence-associated secretory phenotype (SASP).
Delta133p53alpha, a human/primate-specific p53 protein isoform, delays or inhibits the induction of CS and SASP in various types of human cells, including progeria-derived fibroblasts, primary normal astrocytes, and CD8+ T lymphocytes. Induction of delta133p53alpha with small molecule compounds may provide therapeutic opportunities for inhibition of senescence/SASP-associated pathologies in progeria syndromes, astrocyte-mediated neuroprotection in neurodegenerative diseases, and possibly prevention and treatment of a wider range of senescence- and aging-associated diseases.
Here we report the development and validation of a cell-based quantitative high throughput screening (qHTS) assay in 1,536-well format. This qHTS assay uses the NCI-H358 cell line with doxycycline-inducible expression of enhanced green fluorescent protein (eGFP)-tagged delta133p53alpha, which allows efficient and highly quantitative measurement of the protein levels.
PROTOCOL TABLE (as described by Inglese J, Shamu CE and Guy RK. 2007)
SEQUENCE No. (e.g., 1, 2, 3, etc.); […] (e.g., Cells, Incubation, Reagent, etc.); VALUE; DESCRIPTION.
1; Cells; 4uL; 800 doxycycline treated cells / well in doxycycline-free media, 1536-well black, clear-bottom low base Aurora microplates.
2; Compounds; 23 nL; Kalypsis pin tool (Wako) equipped with 1536-well pin heads, 5-azacytidine positive control.
3; Incubation; 24 hr; 37C, 5% CO2; 95% relative humidity.
4; Aspiration; 1x; BioTek EL406 washer dispenser (Agilent).
5; Fixing; 3.5% paraformaldehyde, BioTek EL406 washer dispenser (Agilent).
6; Washing; 1x PBS; BioTek EL406 washer dispenser (Agilent).
7; Nuclei staining; 1:1000 dilution of Hoechst 33342 (Thermofisher), BioTek EL406 washer dispenser (Agilent).
8; Incubation; 20 min; in the dark at room temperature.
9; Washing; 2x, 1x PBS (ThermoFisher), BioTek EL406 washer dispenser (Agilent).
10; Reagent; 10 uL; 1x PBS per well, sealed with clear adhesive tape.
NOTES (numbers refer to sequence numbers above).
1. NCI-H358 cells expressing eGFP-tagged delta133p53alpha were grown in T75 culture flasks and treated with doxycycline for 24h, at 10 ng/ml for eGFP-D133p53a cells (N-terminal cell) and 100 ng/ml for D133p53a-eGFP cells (C-terminal cells). Cells were trypsinized, counted using a Counted 3 Automated Cell Counter (Thermo Fisher), and diluted to a concentration of 200,000 cells/ml. A Multidrop Combi Reagent Dispenser (ThermoFisher) was used to dispense 800 cells/well in […] of doxycycline-free media, into 1536-well black/clear bottom low base plates (AuroraMicroplates).
2. After plating cells, 23 nl of compound library, DMSO vehicle control or positive control (5-azacytidine) were transferred by Pin Tool (Wako). The plate map layout was the same for each plate: (column 1) non-doxycycline treated cells + DMSO vehicle control; (column 2) doxycycline treated cells + DMSO vehicle control baseline; (column 3) doxycycline treated cells + positive control 57.5 uM final concentration 5-azacytidine; (column 4) doxycycline treated cells + serial dilution of 5-azacytidine, 16-point 1:2 titration spanning 1.8 nM to […] final concentration; (columns 5-48) doxycycline treated cells + titration of library compounds.
3. Cells were incubated at 37 °C, 5 % CO2, 95% RH with breathable metal lid for 24h.
4-10. […] After two washes, 10 ul of 1X PBS (Thermo Fisher) was dispensed to each well. Clear adhesive plate seals (VWR) were applied and plates stored at 4 °C.
11. […]
Potency is the fitted concentration of half-maximal effect.

SMILES	activation	Potency
C/C=C/C=C/C=C/C(=O)O[C@@H]1C=C(CO)C(O)(C(=O)O)[C@@]2(C)CCCC(C)(C)[C@H]12 (stereo not given in full)	-9.92%	
CC(C)[C@](O)(c1ccc2cc(OC(F)F)c(OC(F)F)cc2c1)c1cn[nH]n1	12.3%	
O=C(/C=C/c1ccc(O)cc1)OCC1=CC2OC(=O)C3=CO[C@@H](O[C@@H]4O[C@H](CO)[C@@H](O)[C@H](O)[C@H]4O)[C@H]1[C@@H]32 (stereo not given in full)	0%	
CC(C)C(NC(=O)c1ccc(O)cc1)C(=O)N1CCCC1C(=O)Nc1c(O)cccc1C(=O)O (stereo not given)	-0.763%	
C[C@H](NC(c1cccc(C[P+](=O)O)c1)[C@H](C)O)c1ccc(Cl)c(Cl)c1 (stereo not given in full)	9%	
C[C@H](NC(=O)CCc1nc2ccccc2c(=O)[nH]1)c1ccccc1	1%	
Nc1nc2ncc(CNc3ccc(C(=O)N[C@@H](CCC(=O)O)C(=O)O)cc3)nc2c(=O)[nH]1	-10%	
O=C(O)Cc1cccc2ccccc12	1.67% and -33.3%	
COc1cc2nc(Cl)nc(N)c2cc1OC	-37.9%	
C[C@@H]1O[C@@H](O[C@H]2[C@H](O[C@H]3[C@H](O[C@H]4CC[C@@]5(C)C(CC[C@]6(C)C5CC=C5[C@@H]7CC(C)(C)C[C@@H](O)[C@]7(C)CC[C@]56C)[C@@]4(C)CO)O[C@H](C(=O)O)[C@@H](O)[C@@H]3O)O[C@H](C(=O)O)[C@H](O)[C@@H]2O)[C@H](O)[C@H](O)[C@H]1O (stereo not given in full)	6.87%	
c1ccc(-c2oc3ncnc(NC[C@@H]4CCCO4)c3c2-c2ccccc2)cc1	5.12% and -14.3%	
Cc1ncc(-c2ccnc(Nc3ccc(S(C)(=O)=O)cc3)n2)n1C(C)C		3.06 µM (active) and 2.69 µM (active)
Cc1ccccc1N=Nc1ccc(N=Nc2c(O)ccc3ccccc23)c(C)c1	-17.5%	
CC(C)(C)c1ccc(/C=C/C(=O)Nc2ccc3c(c2)OCCO3)cc1	-15.3%	
O=C(O[C@H]1[C@@H]2C=CO[C@@H](O[C@@H]3O[C@H](CO)[C@@H](O)[C@H](O)[C@H]3O)[C@@H]2[C@@]2(CO)O[C@@H]12)c1ccc(O)cc1	4.58%	
O=c1c2ccccc2nc2n1CCc1c-2[nH]c2ccccc12	-0.328% and 11% and -19%	
O=C(CCCl)NCCc1ccccc1	-4.18%	
CC1(C)CC[C@]2(C(=O)OC3OC(CO)C(O)C(O)C3O)CC[C@]3(C)C(=CCC4[C@@]5(C)C[C@@H](O)[C@H](OC6OC(C(=O)O)C(O)C(O)C6O)C(C)(C)C5CC[C@]43C)[C@@H]2C1 (stereo not given in full)	-2.29%	
Cc1cc(C(=O)Nc2cc(Oc3ccc4nc(NC(=O)C5CC5)cn4n3)ccc2C)n(C)n1		16.9 µM (active)
CC[C@@H](N)CNc1ccnc(-c2cc(-c3cnn(C)c3)ccc2O)n1		6.75 µM (active)

SMILES	activation	Potency
O=C(CC1CC(c2ccc(F)cc2F)=NO1)N1CCOCC1 (stereo not given)	1.43%	
CC(=O)O[C@@H](CO[C@@H]1O[C@H](CO)[C@H](O)[C@H](O)[C@H]1O)[C@]1(C)C=C2CC[C@@H]3C(C)(C)[C@@H](O)CC[C@@]3(C)[C@@H]2CC1	18.3%	
COc1cc(Nc2c(C#N)cnc3cc(OCCCN4CCN(C)CC4)c(OC)cc23)c(Cl)cc1Cl		30.9 µM (active) and 23.9 µM (active)
CC(C)NCC(O)COc1ccc(CC(N)=O)cc1 (stereo not given)	-17.7%	
CC(=O)O[C@H]1[C@@]2(O)C[C@H](C)[C@H](OC(=O)c3ccccc3)[C@@H]2[C@@H](OC(=O)CO)[C@]2(OC(C)=O)C[C@H]3C(=O)C(C)(C)C[C@@H]3[C@@]1(C)[C@H]2OC(C)=O	-6.25%	
CN(C)CC[C@@H](c1ccc(Cl)cc1)c1ccccn1	-9.6% and -8.57%	
COc1cc(/C=C/C(=O)O)ccc1O[C@@H]1O[C@H](CO)[C@@H](O)[C@H](O)[C@H]1O[C@@H]1OC[C@](O)(CO)[C@H]1O	-13%	
Cn1cnc([N+](=O)[O-])c1Sc1ncnc2nc[nH]c12	-10%	
COCCNCc1ccc(-c2cc3nccc(Oc4ccc(NC(=O)C5(C(=O)Nc6ccc(F)cc6)CC5)cc4F)c3s2)nc1		19 µM (active)
C=C1C(O)C(O)C2(CC3C(C)=CCC4C(C)(C(=O)O)CCCC34C)OC2C1O (stereo not given)	-22.1%	
c1ccc(-c2csc(N3CCOCC3)n2)cc1	-7.16%	
CN1[C@@H]2CC[C@H]1CC(NC(=O)n1c(=O)[nH]c3ccccc31)C2 (stereo not given in full)	-9.21%	
O=C(C1=CCN2c3c(cccc31)OC[C@H]2CN1CCOCC1)c1cccc2ccccc12	27.7%	
O=C(c1cncc(Br)c1)N1CCC(N2CCCC2)CC1	-12.4% and 0.333%	
OC(c1ccc(-c2ccc(CN3CCN(Cc4ccncc4)CC3)cc2)c(F)c1)(C(F)(F)F)C(F)(F)F	-11%	
Cc1c2cc(c(C(=O)O)c1C)OC1OC(C(O)C(O)C1O)C(O)C(O)C1OC(O2)C(O)C(O)C1O (stereo not given)	-5.34%	
CN1CCc2c(c3ccccc3n2Cc2ccc(C(=O)NO)cc2)C1	77.5%	34.3 µM (active)
COc1cc(NS(=O)(=O)c2ccc(N)cc2)ncn1	-5.86%	
NS(=O)(=O)c1cc(-c2nn[nH]n2)c(NCc2cccs2)cc1Cl	5.02%	
